RORg inh: ROR gamma (mouse) transcription inhibition; Potency, µM (titrated, usually from 53.6 µM), for the others: top-dose activity change, negative = inhibition, actives largely listed as inhibitors; P51450; AID 2551; Drosophila S2 Gal4-RORgamma UAS-luciferase reporter, 20 h; 310,000 tested, 5.4% active; further: potency means the concentration at half of the fitted maximal effect; nearly all actives have a fitted effect of over 60% in size
Target sequence (P51450 whole entry, looked up, the tested form may be a part): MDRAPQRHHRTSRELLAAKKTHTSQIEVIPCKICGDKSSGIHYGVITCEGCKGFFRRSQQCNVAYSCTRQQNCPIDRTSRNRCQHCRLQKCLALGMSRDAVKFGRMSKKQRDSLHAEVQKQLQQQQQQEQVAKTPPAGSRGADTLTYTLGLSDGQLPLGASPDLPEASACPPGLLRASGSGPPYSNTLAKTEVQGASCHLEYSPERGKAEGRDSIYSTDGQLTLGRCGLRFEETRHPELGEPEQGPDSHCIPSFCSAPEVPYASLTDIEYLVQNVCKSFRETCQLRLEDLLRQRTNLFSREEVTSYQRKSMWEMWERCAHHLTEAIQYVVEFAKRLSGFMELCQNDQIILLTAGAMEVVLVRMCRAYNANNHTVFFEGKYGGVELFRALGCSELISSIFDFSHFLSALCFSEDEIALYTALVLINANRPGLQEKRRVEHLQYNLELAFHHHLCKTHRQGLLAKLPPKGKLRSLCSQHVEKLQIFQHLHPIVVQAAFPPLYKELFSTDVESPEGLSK
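In this cell-based reporter format, copper sulfate (700 uM final) drives Gal4–ROR gamma fusion expression from a metallothionein promoter in Drosophila Schneider cells; compounds preincubated 1 hr, reporter read after 20 hr at ambient temperature.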
ELG1 repair inh: ELG1-dependent DNA repair inhibition | Potency, µM (highest dose often 46.1 µM), for inactives: at the highest dose activity change, negative = inhibition, usual class: inhibitors | HEK293T ELG1-luciferase reporter, luminescence, 16 h; DNA damage induced by 5-fluorouridine | 330,000 tested, 2.3% active; further: potency means the concentration at half of the fitted maximal effect; nearly all actives have a fitted effect of over 55% in size
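5-Fluorouridine DNA damage + compound/DMSO, 2,000 cells/well, 16 h, 37 °C/5% CO2. ONE-Glo, 30 min RT, luminescence. Readout = decrease in reporter signal.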
DT40 TDP1 no CPT: qHTS for Inhibitors of human tyrosyl-DNA phosphodiesterase 1 (TDP1): qHTS in cells in absence of CPT | Potency, µM (doses to about 46.2 µM), without a hit: at the top dose activity change, negative = growth inhibition, actives largely listed as inhibitors | 420,000 tested, 15% active | DT40 Tdp1-/- hTDP1 cells, no CPT, ATP luminescence, 48 h; further: potency means the concentration at half of the fitted maximal effect; nearly all actives have a fitted effect of over 55% in size
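Stably hTDP1-transfected Tdp1-null chicken DT40 cells were treated with library compounds minus camptothecin and grown for at least 48 hr at 37 °C, after which cellular ATP was quantified by luminescence.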
VP16 counter: counter-screen for ROR gamma inhibitors: Gal4-VP16 reporter; Drosophila S2 Gal4-VP16 UAS-luciferase, luminescence, 20 h; Potency, µM (top dose mostly 53.6 µM), for the others: at the highest dose activity, negative = inhibition, most hits filed as inhibitors; 310,000 tested, 3.5% active; AID 2546;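 further: Gal4-VP16 expression switched on by copper sulfate through the metallothionein promoter; potency means the concentration at half of the fitted maximal effect; nearly all actives have a fitted effect of over 50% in size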
IL1B secr inh: inhibitors of inflammasome signaling (IL-1 beta secretion) | 360,000 tested, 4.7% active | activity change, % at 57.5 µM | THP-1 LPS/ATP IL-1B secretion, AlphaLISA, 16 h; hits give low values; in the data active means activity change below about -50%; inconclusive means mostly about -30% to -49%
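THP-1 cells pretreated 1 hr with compounds (up to 57.5 uM final), then stimulated with LPS (250 ng/mL final) plus ATP (1.25 mM final); secreted IL-1B measured by AlphaLISA after 16 hr, decreased signal indicating inhibition.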
DT40 TDP1 CPT: growth inhibition of DT40 Tdp1-/-;hTDP1 cells with camptothecin (screen for TDP1 inhibitors); 420,000 tested, 12% active; Potency, µM (titrated, usually from 46.2 µM), for inactives: at the top dose activity change, negative = growth inhibition, actives largely listed as inhibitors; chicken DT40 Tdp1-/-;hTDP1 cells + 20 nM CPT, ATP luminescence, 48 h; further: potency means the concentration at half of the fitted maximal effect; nearly all actives have a fitted effect of over 55% in size
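Chicken DT40 Tdp1-/- cells stably complemented with human TDP1 were seeded at 400 cells/well in medium containing 20 nM camptothecin, exposed to pin-transferred compounds, and grown at 37 °C for at least 48 hr. Viability was read as ATP luminescence.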
The depositor's hits bear a star; ? = inconclusive; . = no result shown; [ ] = dose if it differs, or a comment. Rows were chosen to be rich in hits. Some 21% of all compounds tested hit in one or more screens of this group. Unless noted, the call rests on the fitted dose curve; in most records, active means well fitted curve in the direction sought with a large enough effect; inconclusive means small, poorly fitted or top-dose-only effect, or another doubt; inactive means no such curve, though single readings can be large; an effect the other way counts as inactive or inconclusive. On the % scale 0 is the no-effect control and ±100 the full control effect.

SMILES | RORg inh | ELG1 repair inh | DT40 TDP1 no CPT | VP16 counter | IL1B secr inh | DT40 TDP1 CPT
C#CCOCCOCCOCCNc1nc(N2CCN(C(=O)C(Cc3ccc(O)cc3)n3cc(C(N)CC(C)C)nn3)CC2)nc(N2CCN(C(=O)C(Cc3cc4ccccc4[nH]3)n3cc(C(N)C(C)CC)nn3)CC2)n1 (stereo not drawn) | -15% | 11% | . | -3% | . | .
NCCCCNS(=O)(=O)c1ccc2c(Cl)cccc2c1 | -27% | . | 12µM* | 2% | . | 12µM*
COc1ccc(OCc2ccc(-c3nc(C#N)c(NCc4cccnc4)o3)o2)cc1 | . | . | 18µM* | . | . | ?
CCN(CC)c1ccc(CN(C(=O)Cc2coc3ccc(C)cc23)C2CCS(=O)(=O)C2)cc1 (stereo not drawn) | . | . | 23µM* | . | . | ?
CC1(C)Cc2c(c(N3CCOCC3)nc3snc(NC(=O)c4ccccc4)c23)CO1 | -16% | ? | -15% | ? | -11 | -14%
O=[N+]([O-])c1ccc(Cc2ccc([N+](=O)[O-])cc2)cc1 | . | . | -15% | . | 39 | -17%
CN(C)c1ccc(NC(=O)CSc2nc(C3CC3)nc3ccccc23)cc1 | -13% | -10% | 18µM* | -15% | -16 | ?
Cc1cc(C(=O)CSc2nnc(-c3cccs3)n2Cc2ccccc2)c(C)n1C | 43% | ? | ? | 3% | ? | ?
COc1ccccc1NC(=O)c1cc2n(n1)C(C(F)(F)F)CC(c1ccc3c(c1)OCO3)N2 (stereo not drawn) | -2% | 16µM* | 18µM* | -6% | ? | 16µM*
COc1cccc(NC(=S)N2CCN(c3ccc([N+](=O)[O-])cc3)CC2)c1 | 0% | -27% | 10µM* | 7% | -18 | 6.5µM*
COc1ccc(C(=O)c2[nH]c(N)c(C(=O)NCCc3c[nH]c4ccccc34)c2-c2ccc(OC)c(OC)c2)cc1 | . | . | 8.2µM* | . | ? | 16µM*
Cn1c(=O)c2c(ncn2C[C@@H](O)CO)n(C)c1=O | -9%[2.98 µM] | . | . | 4%[17 µM] | . | .
O=C(/C(=N/O)n1cncn1)c1ccccc1Cl | 1% | 0% | 0% | 0% | 7 | 9%
Cc1cc(C)c2c(CC(=O)Nc3c(C(=O)c4ccc(F)cc4)oc4ccccc34)coc2c1 | . | . | -2% | . | . | -2%
CCCc1nc2ccc(C)cn2c1Cc1ccccc1C(F)(F)F | . | . | ? | . | -14 | ?
CC(=O)Nc1ccc(NS(=O)(=O)c2ccc(C)cc2)cc1[N+](=O)[O-] | -12% | -1% | -5% | -4% | . | 4%
CC(=O)Nc1ccc(N2C(=O)CSC2c2c(F)cccc2Cl)cc1 (stereo not drawn) | 2% | -2% | -14% | 1% | -12 | ?
CCOC(=O)Cc1cc(=O)n2[nH]c(C)c(-c3ccccc3)c2n1 | 13µM* | -4% | ? | ? | 8 | ?
O=C(COC(=O)c1ccccc1OCc1ccc(Cl)cc1)NC1CC1 | 23% | -24% | -20% | -2% | 6 | ?
CO[C@@H]1COC(=O)C/C=C\[C@@H](C)COC(=O)[C@H](COCc2ccccc2)NC(=O)C/C=C\[C@H]1C | -2%[10 µM] | . | . | -5%[10 µM] | . | .
O=c1[nH]c2ccccc2n1Cc1ccc(Cl)cc1 | 12% | -11% | ? | -4% | -4 | -20%
O=C(Cn1ccn(-c2ccc(F)cc2)c(=O)c1=O)Nc1ccccc1C(F)(F)F | . | . | 7% | . | . | 18%
COc1ccccc1NC(=O)CN1CCN(CC(=O)Nc2ccc(OCc3ccccc3)cc2)CC1 | ? | ? | 16µM* | ? | ? | ?
CC(=O)Oc1cc2c(c3ccccc13)CCC2=O | . | . | ? | . | -12 | 30%
CCc1ccc2occ(CC(=O)Nc3c(C(=O)c4ccccc4)oc4ccccc34)c2c1 | . | . | ? | . | . | -26%
SMILES | RORg inh | ELG1 repair inh | DT40 TDP1 no CPT | VP16 counter | IL1B secr inh | DT40 TDP1 CPT
CC(C)c1cccc(C(C)C)c1NC1=NS(=O)(=O)c2ccccc21 | . | . | -21% | . | . | -14%
COc1ccc2oc(C(=O)NCc3cc(OC)c(OC)cc3OC)c(C)c2c1 | 35% | -24% | 16µM* | -4% | -14 | 23µM*
CO[C@H]1C[C@@H]2CC[C@@H](C)[C@@](O)(O2)C(=O)C(=O)N2CCCC[C@H]2C(=O)O[C@H](C(C)C[C@H]2CC[C@@H](O)[C@H](OC)C2)CC(=O)[C@H](C)/C=C(\C)[C@@H](O)[C@@H](OC)C(=O)[C@H](C)C[C@H](C)/C=C/C=C/C=C/1C (stereo partly drawn) | . | . | ? | . | . | 0.0079µM*
O=c1ccn(-c2cccc(C(F)(F)F)c2)nc1-c1ccn(-c2ccccc2F)n1 | 33% | ? | ? | -5% | -16 | ?
COc1ccc(N2CCN(C(=O)c3ccc4c(c3)N(Cc3cccc(Cl)c3)C(=O)c3ccccc3S4(=O)=O)CC2)cc1 | . | . | -14% | . | . | -5%
CC(=O)N=c1c(C#N)cc2c(=O)n3cccc(C)c3nc2n1Cc1ccco1 | -14% | ? | ? | 2% | 34 | -16%
CC(Nc1cc(N2CCN(S(=O)(=O)N(C)C)CC2)ccc1[N+](=O)[O-])c1ccccc1 (stereo not drawn) | 3% | -19% | 4% | 6% | 16 | -5%
Cc1cccc(C)c1Nc1nnc(SCC(=O)Nc2ncc(C(F)(F)F)cc2Cl)s1 | -32% | -11% | -38% | 6% | -2 | 2.1µM*
Clc1ccc(-c2nnc(-c3ccccc3)o2)cn1 | 1% | ? | 2% | -8% | -1 | 3%
C(=C\c1ccccc1)/CN1CCN(C(c2cccs2)c2nnnn2Cc2ccccc2)CC1 (stereo not drawn) | . | . | 21µM* | . | -3 | ?
Cc1ccc(Cn2c(=O)c3ccccc3n3c(SCC(=O)N4CCCCC4C)nnc23)cc1 (stereo not drawn) | ? | ? | 16µM* | -5% | 0 | 18µM*
CCc1ccccc1N(C(=O)c1snc(C(N)=O)c1N)C(C(=O)NCC1CCCO1)c1ccc(OC)c(OC)c1 (stereo not drawn) | 0% | ? | 12µM* | 3% | 8 | 16µM*
Cc1ccc(NC(=O)C(NS(=O)(=O)c2ccc3c(c2)CCC(=O)N3)c2ccccc2)cc1C (stereo not drawn) | . | . | 13µM* | . | . | ?
CCc1ccc(Nc2nc(N)nc(CSc3nc4ccccc4s3)n2)cc1 | 13µM* | ? | ? | ? | 21 | ?
O=C(Cc1ccccc1)N[C@@H]1c2ccccc2CC[C@@H]1OCc1ccccc1 | . | ? | -18% | . | -24 | -23%
COc1ccc2cc(S(=O)(=O)N3CCCC(C)C3)ccc2c1 (stereo not drawn) | 4% | ? | 23µM* | 6% | ? | ?
Cc1ccc2oc(=O)c(/C=C(\O)c3ccccc3)nc2c1 | ? | -13% | -22% | ? | 14 | -1%
CCCOc1ccc(C(=O)NNC(=S)NC(=O)c2cc(-c3ccccc3)nc3ccccc23)cc1 | 7.1µM* | -3% | ? | -18% | 5 | ?
C[C@@H]1CN([C@H](C)CO)C(=O)c2cc(NC(=O)Nc3cccc4ccccc34)ccc2O[C@H]1CN(C)Cc1ccc(C(F)(F)F)cc1 | . | ? | 8.2µM* | . | 15 | 10µM*

Bioassay records as filed in PubChem BioAssay.
